# From PubChem BioAssay AID743262 (National Center for Advancing Translational Sciences (NCATS), 2014)
# The campaign covered roughly 1,300 compounds. About 25 (2%) were called active. A call without a number means that no potency is given here. Not shown: some 9% with an inconclusive outcome. The call rests on the fitted dose curve; in most records, active means well fitted activation curve with a large enough effect; inconclusive means small, poorly fitted or top-dose-only effect; inactive means flat fitted curve, though single readings scatter. Many of the other results were omitted from the sample, so actives are more common in it than they were.
# Biological target: Glucagon-like peptide 1 receptor (Homo sapiens) (UniProt P43220)
# Sequence (P43220 whole entry, looked up): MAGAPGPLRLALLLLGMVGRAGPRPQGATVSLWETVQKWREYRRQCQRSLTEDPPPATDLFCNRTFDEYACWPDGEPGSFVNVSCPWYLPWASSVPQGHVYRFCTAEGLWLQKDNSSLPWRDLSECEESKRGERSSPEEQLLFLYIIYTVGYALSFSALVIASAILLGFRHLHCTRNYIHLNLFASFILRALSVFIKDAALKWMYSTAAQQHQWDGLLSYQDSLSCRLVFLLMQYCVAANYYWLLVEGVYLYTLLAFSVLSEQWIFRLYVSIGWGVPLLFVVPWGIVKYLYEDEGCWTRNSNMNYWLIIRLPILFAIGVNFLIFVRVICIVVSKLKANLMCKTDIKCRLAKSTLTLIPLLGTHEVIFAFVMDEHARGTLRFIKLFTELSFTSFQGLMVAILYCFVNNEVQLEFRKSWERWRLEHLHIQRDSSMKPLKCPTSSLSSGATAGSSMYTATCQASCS
# Test: qHTS of GLP-1 Receptor Agonists: Hit Validation
# Conditions: HEK293 GLP-1R, cAMP-response luciferase, 4-6 h; series mostly up to 46.1 µM
# Text: The overall goal of this project was to develop a novel assay for discovering small molecule ligands for class B1 G protein-coupled receptors (GPCRs). Very few agonists (or inverse agonists) with generally weak activity for this entire group of physiologically important receptors are known to date. To establish proof-of-principle that this critical bottleneck can be overcome with a suitable screening approach, our studies focused on the class B1 receptor for glucagon-like peptide-1 (GLP-1R), a potential therapeutic target for diabetes and neurodegenerative disease. The assay was developed in a "mix and measure" format using a cell-based functional readout. Toward this goal, stably transfected HEK293 cell clones were established that co-express (i) a cAMP-responsive luciferase reporter gene, and (ii) GLP-1Rs that upon ligand interaction either stimulate (agonists) or inhibit (inverse agonists) luciferase activity. In different cell lines to be used for screening, expressed GLP-1Rs are specifically optimized for high sensitivity detection of either weak agonists (hypersensitive receptor) or inverse agonists (constitutively active receptor mutant). In addition, control cell lines were developed that express either the cAMP-responsive reporter gene without recombinant GLP-1Rs (enabling initial exclusion of GLP-1R independent effects of candidate probes), or the reporter gene together with wild type GLP-1Rs (for confirmation of probe activity at this receptor), or the reporter gene in combination with the constitutively active orphan receptor GPR119 (enabling initial exclusion of GLP-1R independent inhibitory effects of candidate inverse agonists). To that end, this assay was optimized for 1536-well format and screened against the MLSMR. NIH Molecular Libraries Probe Production Network [MLPCN] NIH Chemical Genomics Center [NCGC] Grant: NS064851 PI Name: Martin Beinborn, Tufts Medical Center
# In a white solid 1536-well plate, 6 uL of cells are dispensed in DMEM without phenol red, 10% Nu serum, and 1% pen-strep medium. The plates are then incubated for 12 hours at 37 deg C at 5% CO2 before 23 nL of compounds are added. After a 4-6 hr incubation at37 deg C and 5% CO2, 3 uL of detection reagent are added and after a 12 min incubation at RT, a luminescent read is obtained on the ViewLux.
# Potency means the concentration at half of the fitted maximal effect.
row,SMILES,Potency
1,C[C@@H]1CN([C@H](C)CO)C(=O)CCCn2cc(nn2)CO[C@H]1CN(C)C(=O)Oc1ccc2ccccc2c1,inactive
2,CN1CCN=C(c2ccccc2)c2cc(Cl)ccc21,inactive
3,N#Cc1c(/N=C/c2ccc(O)cc2O)sc2c1C1CCN2CC1,inactive
4,O=c1[nH]cnc2nc(-c3ccc(N(CCCl)CCCl)cc3)[nH]c12,inactive
5,CC(Cc1ccc(O)cc1)NCC(O)c1ccc(O)c(O)c1 (stereo not given),9.2 nM (active)
